Experimental findings from ChEMBL document CHEMBL1157539, “Thousands of chemical starting points for antimalarial lead identification” (Nature, 2010) are described below.

Several values for one entry are separate records, joined by “and”; a condition that tells them apart may be missing. Equal values may be shown once.

For the assay, the system named is Plasmodium falciparum. The assay is described as follows: GSK_TCMDC: Inhibition of Plasmodium falciparum Dd2 in whole red blood cells, using parasite LDH activity as an index of growth. Test compounds present at 2uM. Format: functional.
As to `Fc1ccc2[nH]c(-c3cccc(-c4cccc(CNCC5CCCO5)c4)c3)nc2c1.O=C(O)C(F)(F)F` (stereo not given), the Inhibition is 94%. To `Cc1cc(C(=O)CN2C(=O)NC3(CCOc4ccccc43)C2=O)c(C)n1Cc1ccc(F)cc1` (stereo not given) belongs 84%; to `O=C(NCC1CCC(CNCCc2ccccc2)CC1)Nc1ccc(Cl)c(Cl)c1` (stereo not given), 0%; to `CNCCNCc1cccc(-c2ccc(-c3nc4cc(C(F)(F)F)ccc4[nH]3)cc2)c1.O=C(O)C(F)(F)F`, 92%. The compound `Cl.Cn1ccc(-c2cccc(Nc3ccnc4cc(-c5nccs5)ccc34)c2)n1` returned an Inhibition of 94%. Regarding `O=C(Nc1cccc(-c2ccc(CN3CCNCC3)cc2)c1)c1cccc(Cl)c1.O=C(O)C(F)(F)F`, the Inhibition was found to be 4%. As to `OC(CNC1CCCCC1)Cn1c2ccc(Br)cc2c2cc(Br)ccc21` (stereo not given), the Inhibition was determined as 100%.

For the compound `CC(CCc1ccccc1)NCC(O)c1ccc2c3c(cccc13)C(=O)N2C.Cl` (stereo not given), the Inhibition worked out at 57%. Compound `Nc1cc(-c2ccc3c(N)nccc3c2)ccc1Cl` registered an Inhibition of 4%. The compound `c1cn(CCCNc2ncc(-c3ccsc3)c(-c3nccs3)n2)cn1` showed an Inhibition of 51%.

Consider `Cc1cc(F)ccc1N(c1nc(-c2cc(Cl)ccc2Cl)cs1)C1CCNC1.O=C(O)C(F)(F)F` (stereo not given), for which the Inhibition is listed as 3%.

For `COc1ccc(NC(=O)Nc2ccc(-c3ccncc3)c(C(F)(F)F)c2)cc1N1CCN(C)CC1`, the Inhibition was 62%. For the compound `CC(C)Nc1nc(NCCc2c[nH]cn2)nc(NCc2ccc(Cl)c(Cl)c2)n1`, the Inhibition is 0%. Regarding `CCCC(=O)c1cnc2c(I)cccc2c1Nc1ccccc1C`, the Inhibition is 26%. The compound `CN1CCN(CCNc2c3ccccc3nc3ccc4ccccc4c23)CC1.Cl` had an Inhibition of 99%. The compound `Nc1cccc(-c2ccc3ccnc(N)c3c2)c1` registered an Inhibition of 66%. Under `COCc1nc(N)nc(N)c1-c1ccc(Cl)c(Cl)c1` stands 1%; under `CCNc1cc(C(=O)N[C@@H](Cc2ccccc2)[C@H](O)CN[C@@H](C)c2ccccc2)cc(N2CCCC2=O)c1`, 96%; under `COc1ccc(C2CC(=O)C3=C(C2)NC(C)=C(C(=O)OC(C)C)C3c2ccccc2F)cc1OC` (stereo not given), 99%. For the compound `CN(C)Cc1ccc(-c2cc3ncnc(Nc4ccc(OCc5cccc(F)c5)c(Cl)c4)c3s2)[nH]1`, the Inhibition was 87%. For the compound `CCN(CC)CCN(Cc1ccc(-c2ccc(C(F)(F)F)cc2)cc1)C(=O)Cn1c(SCc2ccc(F)c(F)c2F)nc(=O)c2c1CCC2.O=C(O)C(O)C(O)C(=O)O`, the Inhibition is given as 96%. `Cc1ccc(CCC(C)NCC(O)c2cccc(C(F)(F)F)c2)cc1` (stereo not given) showed an Inhibition of 98%. `COCCNCc1ncsc1-c1ccc2c(Nc3ccc(Oc4ccccc4)cc3)ccnc2c1`: the Inhibition turned out to be 93%. Under `Cc1cccc2nc(-c3cccc(-c4cccc(C(=O)N5CCCCC5CN5CCC(O)C5)c4)c3)[nH]c12` (stereo not given) stands 71%; under `c1ccc(-c2cc(NCCCn3ccnc3)nc(-c3cccnc3)n2)cc1`, 6%; under `COc1ccc2ncc(F)c(CCN3CC(O)C(CNCc4nc5c(cc4Cl)OCC(=O)N5)C3)c2n1.Cl` (stereo not given), 23% and 15% and 30%. Compound `CCNc1cc(C(=O)N[C@@H](Cc2ccccc2)[C@H](O)CNC(C)C)cc(N2CC(c3ccccc3)CCS2(=O)=O)c1` (stereo not given in full) gave an Inhibition of 99%. For the compound `CCCN/C=N/c1cc(-c2csc(NC(=N)N)n2)cc([N+](=O)[O-])c1`, the Inhibition amounted to 1%. `Nc1ncc(-c2ccsc2)c2ccc(-c3cnc[nH]3)cc12` showed an Inhibition of 70%. As for `O=C(O)C(F)(F)F.c1ccc(CN2CCC(NCc3ccccc3-c3cccc(CNC4CCCC4)c3)CC2)cc1`, the Inhibition is reported as 59%. To `Oc1ccc2ncnc(Nc3ccc(OCc4cccc(F)c4)c(Cl)c3)c2c1` belongs 30%; to `CCCCN1C(=O)C2CC(=O)CC(C3CCCCC3)C2C1=O` (stereo not given), 1%; to `OC1(c2ccccc2)c2cc(Cl)ccc2OC1c1nc2c(Cl)ccc(Cl)c2o1` (stereo not given), 89%. As to `COc1c(C2CCN(CCCCNC(=O)c3ccc(NC(=O)c4ccc(C#N)cc4)cc3)CC2)ccc2c1CCCC2`, the Inhibition worked out at 100%. The compound `O=C(NCCCN1CCOCC1)c1cccc(Nc2nccc(Nc3ccc(Oc4ccccc4)cc3)n2)c1` had an Inhibition of 22%. Regarding `O=C(c1ccc(O)c(-c2cc(Cl)cc(Cl)c2)c1)N1CCCC1`, the Inhibition is given as 57%. Under `COc1cccc(Nc2nc(Nc3cccc(C#N)c3)cc(C(F)(F)F)n2)c1` stands 45%; under `Cl.N#Cc1ccc2c(c1)CCN(CCC1CCC(NC(=O)/C=C/c3cc(Br)cs3)CC1)CC2` (stereo not given), 1%. As to `Cc1ccc(Nc2nc(N)c3ccccc3n2)cc1.Cl`, the Inhibition amounted to 12%. For the compound `COc1ccc2nccc([C@@H](O)CN3CCC(NC(=O)C(c4cc5ccccc5o4)N4CCN(c5ccccc5OC)CC4)CC3)c2c1` (stereo not given in full), the Inhibition is 83%.

One may read the Inhibition as the drop in the measured response relative to a control, in per cent.
